# From PubChem BioAssay
# A selection: hits, their analogues and other compounds. The true share with any hit is near 11%.
# G9a inh: G9a (human) methyltransferase inhibition. G9a H3K9 monomethylation, AlphaScreen, 2 h. Potency, µM (series often up to 102 µM), inactives show at the top dose activity, negative = inhibition, usual class: inhibitors. 350,000 tested, 8.8% active. Q96KQ7; also: % is scaled to controls: 0 for no effect and ±100 for the full control effect; nearly all actives have a fitted effect of over 75% in size
#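 Readings reflect AlphaScreen signal from monomethyl-H3K9 antibody detection. HMT at 20 nM; substrate b-H3K9 500 nM; cofactor SAM 20 uM; 2 h RT reaction; compounds tested as titrations in qHTS with 15 min preincubation.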
# BAZ2B inh: inhibitors of human BAZ2B bromodomain | Q9UIF8 | Potency, µM (titrated, usually from 114 µM), without a hit: top-dose activity change, negative = inhibition, actives largely listed as inhibitors | AlphaScreen BAZ2B-H3K14Ac peptide displacement | 360,000 tested, 4.4% active; also: % is scaled to controls: 0 for no effect and ±100 for the full control effect; nearly all actives have a fitted effect of over 60% in size
#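 AlphaScreen displacement: compounds (up to 110uM) incubated 30 min at room temperature with a preformed 50 nM BAZ2B/50 nM biotinylated H3K14Ac peptide complex in PBS pH 7.4 with Tween-20. Donor and acceptor beads at 10 ug/mL final added, 20 min light-protected before reading.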
# HP1b chromo inh: blocks HP1-beta chromodomain binding to methylated histone tails; P83916; 390,000 tested, 0.56% active; Potency, µM (doses to about 114 µM), for inactives: at the top dose activity change, negative = inhibition, hits mostly inhibitors; AlphaScreen HP1-beta / biotin-H3K9me3 peptide binding; AID 540317; also: nearly all actives have a fitted effect of over 70% in size
#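 AlphaScreen: HP1-beta (50 nM) preformed 30 min with biotin-H3(1-18)K9me3 peptide (50 nM) in PBS pH 7.4, 0.01% Tween-20. Compound added for 30 min at RT, then streptavidin donor/nickel chelate acceptor beads (10 ug/mL) for 30 min.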
# JMJD2A Tudor: JMJD2A Tudor domain (human) inhibition; O75164; AlphaScreen JMJD2A-Tudor / H3K4me3 peptide binding; Potency, µM (top dose mostly 114 µM), for inactives: top-dose activity change, negative = inhibition, actives largely listed as inhibitors; 390,000 tested, 4.4% active; also: % is scaled to controls: 0 for no effect and ±100 for the full control effect; nearly all actives have a fitted effect of over 50% in size
# Target sequence (O75164 whole entry, looked up, the tested form may be a part): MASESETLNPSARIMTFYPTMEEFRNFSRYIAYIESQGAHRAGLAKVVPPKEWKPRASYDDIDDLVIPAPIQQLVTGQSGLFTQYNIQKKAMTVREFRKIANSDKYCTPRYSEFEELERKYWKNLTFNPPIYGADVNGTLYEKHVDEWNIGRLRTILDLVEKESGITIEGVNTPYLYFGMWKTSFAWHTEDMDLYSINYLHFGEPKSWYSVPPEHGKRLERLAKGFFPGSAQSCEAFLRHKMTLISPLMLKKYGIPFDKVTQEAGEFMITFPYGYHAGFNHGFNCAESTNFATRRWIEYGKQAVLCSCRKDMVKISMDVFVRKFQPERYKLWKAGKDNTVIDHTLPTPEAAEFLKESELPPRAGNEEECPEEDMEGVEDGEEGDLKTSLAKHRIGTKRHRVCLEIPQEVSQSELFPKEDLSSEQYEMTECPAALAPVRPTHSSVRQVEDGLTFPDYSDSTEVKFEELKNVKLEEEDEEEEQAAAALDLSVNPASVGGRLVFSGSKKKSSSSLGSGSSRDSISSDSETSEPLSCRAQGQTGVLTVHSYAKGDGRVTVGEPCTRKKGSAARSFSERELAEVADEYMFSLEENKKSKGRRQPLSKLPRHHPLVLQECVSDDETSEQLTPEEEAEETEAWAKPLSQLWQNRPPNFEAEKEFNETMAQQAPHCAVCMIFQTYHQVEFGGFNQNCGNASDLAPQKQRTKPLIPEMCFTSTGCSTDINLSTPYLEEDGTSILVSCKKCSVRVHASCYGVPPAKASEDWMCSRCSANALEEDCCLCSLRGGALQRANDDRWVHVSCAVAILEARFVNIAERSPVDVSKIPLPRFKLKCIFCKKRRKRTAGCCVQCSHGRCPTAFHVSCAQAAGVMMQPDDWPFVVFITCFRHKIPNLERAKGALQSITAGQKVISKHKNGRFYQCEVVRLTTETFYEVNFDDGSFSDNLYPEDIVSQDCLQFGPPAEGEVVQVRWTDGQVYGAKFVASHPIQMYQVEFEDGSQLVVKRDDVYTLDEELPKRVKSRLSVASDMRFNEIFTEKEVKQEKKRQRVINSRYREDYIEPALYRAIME
# L3MBTL1 inh: inhibitors of human L3MBTL1 | Q9Y468 | AlphaScreen L3MBTL1–H3K9me1 peptide binding | Potency, µM (titrated, usually from 57.1 µM), inactives show at the highest dose activity, negative = inhibition, usual class: inhibitors | 230,000 tested, 0.66% active | AID 485360; also: % is scaled to controls: 0 for no effect and ±100 for the full control effect; nearly all actives have a fitted effect of over 60% in size
#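 AlphaScreen assay: L3MBTL1 (50 nM final) was preincubated 30 min at room temperature with biotinylated H3(1-15)K9me1 peptide (75 nM final), then 30 min with library compounds; streptavidin donor and nickel chelate acceptor beads (10 ug/mL final) added, 30 min dark.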
# Starred values were filed as active, the others as inactive; ? = inconclusive; · = no result shown; [ ] = remark or other dose. Calls follow the shape of the dose curve; as a rule, active = well fitted inhibition curve with a large enough effect; inconclusive = small, poorly fitted or top-dose-only effect; inactive = no such curve, though single readings can be large or run the other way. Potency is read from the fitted curve at half-maximal effect.
SMILES,G9a inh,BAZ2B inh,HP1b chromo inh,JMJD2A Tudor,L3MBTL1 inh
CCS(=O)(=O)c1ccc2oc(Nc3cc(Cl)ccc3OC)nc2c1,35.5µM*,5.3%,31.1%,7.1%,·
COc1cccc(CN(C)CC(O)COc2cc(Cl)ccc2Cl)c1 (stereo not drawn),-16.9%,56.2µM*,?,6.31µM*,·
CN(C)c1ccc(/C=N/NC(=O)C(O)(c2ccccc2)c2ccccc2)o1,7.94µM*,-25.5%,0.5%,?,-2.1%
O=[N+]([O-])c1ccc(CN2CCOCCOCCN(Cc3ccc([N+](=O)[O-])cc3)CCOCC2)cc1,?,?,-20.7%,?,-11.1%
COC(=O)CCN(C)CCC(=O)OC,-2.8%[2.33 µM],12.7%,54.8%,50.1µM*,15.4%
CCn1c(=O)c(C(=O)CN(C)Cc2cccc(OC)c2OC)c(N)n(Cc2ccccc2)c1=O,25.1µM*,-5.6%,?,?,11.6%
COc1ccc2c(c1)-c1nc(NC(=O)c3ccc(C)cc3)sc1CC2,-31.9%[59 µM],-0.4%,33.7%,-20.6%,·
COCC1CCN(Cc2cn(Cc3ccccc3)nc2-c2cc3ccccc3o2)CC1,-0.3%,56.2µM*,37.6%,-19.2%,?
CSc1ccc(CN2CCN(Cc3ccc([N+](=O)[O-])cc3)CC2)cc1,31.6µM*,28.2µM*,?,?,-5.1%
CC(=O)Nc1nc(N2C(=O)c3ccccc3C2=O)n(-c2ccccc2)n1,?,?,54.7%,79.4µM*,32.6%[11.4 µM]
CSc1ccc(CCNC(=O)c2ccc3c(c2)nc2n3CCCCC2)cc1,-0.9%[59 µM],-5.4%,22.3%[57 µM],-20.1%,·
CCCS(=O)(=O)Nc1cc2c(cc1NCc1ccccc1)n(C)c(=O)n2C,15.8µM*,50.1µM*,10.6%,-26.0%,·
O=C(NC(=S)Nc1ccc(N2CCOCC2)cc1)c1cccc(Cl)c1,28.2µM*,17.8µM*,?,?,-27.1%
CCOC(=O)c1ccc(NC(=O)C2=C(C)Nc3nc(SCc4ccc(Cl)cc4)nn3C2c2ccc(OC)cc2)cc1 (stereo not drawn),9.7%[59 µM],-0.1%,17.9%,1.4%,·
Cc1cc(-n2c(C)cc(C(=O)CCl)c2C)no1,50.1µM*,·,41.8%,-22.1%,-6.0%
CN(C)c1ccc(N=Cc2cccn2C)cc1,8.91µM*,20µM*,-33.9%,50.1µM*,·
Cc1ccc(Cl)cc1Nc1nn2c(=O)c3ccc(C(=O)NCc4ccc(F)cc4)cc3nc2s1,-6.1%[59 µM],-9.3%,14.4%,1.7%,·
O=C(CSc1cccc[n+]1[O-])c1ccccc1Br,0.501µM*,-28.1%,12.4%,-10.3%,-0.4%
COc1ccc(OCCn2cnc(Cl)c2Cl)cc1,-25.0%,-34.8%,8.0%,-16.8%,-16.7%
COc1ccc(C2=NN(C(=O)CSc3nnc(-c4ccccc4F)o3)C(c3ccco3)C2)cc1 (stereo not drawn),44.7µM*,-7.3%,1.6%,-15.6%,-7.6%
CCC(=O)Nc1sc(C(=O)OC)c(C)c1C(=O)OC,28.2µM*,19.4%,-15.3%,-16.6%,6.7%
O=S(=O)(c1ccc(Br)s1)N1CCN(c2cccc(C(F)(F)F)c2)CC1,53.2%[59 µM],37.0%,44.0%,17.1%,·
Cc1nnnn1/C(=C\c1ccccc1)C(=O)OCC(=O)Nc1ccc(Cl)cc1F,50.1µM*,-2.3%,13.4%,-14.9%,4.5%
C/C(=N\Nc1ccccc1C)c1cccnc1,1.41µM*,?,11.3%,50.1µM*,·
COc1ccc(N2CCN(C(=O)c3ccc4nc(N5CCCCC5)sc4c3)CC2)cc1,8.91µM*,39.8µM*,29.6%,-24.6%,-15.4%
SMILES,G9a inh,BAZ2B inh,HP1b chromo inh,JMJD2A Tudor,L3MBTL1 inh
O=C(/C=C/c1ccccc1)c1ccc(O[C@H]2OC(CO)C(O)C(O)C2O)cc1O (stereo partly drawn),-45.2%[2.33 µM],·,·,·,·
CC1=CC(c2ccccc2)n2nc(NC(=O)CCCC(=O)O)nc2N1 (stereo not drawn),5.4%,50.1µM*,6.6%,?,·
COc1cc(C(=O)NCc2nc3cccnc3n2Cc2ccc(C)cc2)cc(OC)c1OC,25.3%[59 µM],-1.2%,28.4%[57 µM],-2.6%,·
S=c1[nH]nc(CCCc2n[nH]c(=S)o2)o1,·,-28.6%,?,2.82µM*,·
O=C(Nc1ccccc1Cl)C(Cl)C(=O)c1ccccc1 (stereo not drawn),39.8µM*,?,19.8%,-14.8%,·
CC(C)c1ccc(/C=N/n2c(-c3ccccc3)n[nH]c2=S)cc1,-10.0%[0.501 µM],-1.5%,20.0%,?,-3.7%[2.29 µM]
Cc1cc(S(=O)(=O)N2CCN(Cc3noc(CCC(=O)N4CCCCC4)n3)CC2)ccc1F,?,-22.0%,17.9%,-17.6%,·
O=C(NCCS(=O)(=O)N1CCN(c2cccc(Cl)c2)CC1)C(c1ccccc1)c1ccccc1,6.9%[59 µM],-2.9%,24.5%[57 µM],-0.6%,·
Cc1ccc(OCC(=O)Nc2ccc3nc(SCC(=O)Nc4ccc(C)cc4C)sc3c2)cc1,4.6%[59 µM],-9.8%,6.5%,-19.5%,·
Cc1ccccc1CNCc1cccnc1,0.4%[59 µM],7.1%,-2.9%,-8.8%,·
CC(NC(=O)c1cccs1)c1ccc(Br)cc1 (stereo not drawn),·,·,4.3%,?,·
COc1cc(OC)c(S(=O)(=O)NCc2ccco2)cc1S(=O)(=O)NCc1ccco1,3.5%[12.7 µM],2.7%,13.8%,-25.8%,-2.2%
Cc1ccc(Nc2nc(C3CC3)cs2)cc1,39.8µM*,-4.9%,·,·,7.8%
OC(CNCC(c1ccc(Cl)cc1Cl)c1c[nH]c2ccccc12)c1ccccc1 (stereo not drawn),50.1µM*,?,?,35.5µM*,-8.0%
CCN(CC)S(=O)(=O)c1ccc2c(c1)N(CC(=O)Nc1ccc(C)cc1C)C(=O)C1CCCN21 (stereo not drawn),14.1µM*,-14.6%,50.4%,-15.9%,·
COc1ccc(C(NC(C)=O)c2ccc3cccnc3c2O)c(OC)c1 (stereo not drawn),43.7%[59 µM],28.2µM*,26.2%,79.4µM*,?
CCCN(CCC)CCNC(=O)C1CCN(c2nc3ccc(CC)cc3s2)CC1,-29.9%[59 µM],-6.6%,6.2%,-17.4%,·
Nn1c(SCc2cn3cc(Cl)ccc3n2)nnc1-c1ccncc1,44.7µM*,-22.4%,1.0%,-12.8%,2.7%
CC(=O)c1cccc(N2C(=O)CN(S(C)(=O)=O)CC2(C)C(=O)NC2CCCC2)c1 (stereo not drawn),0.8%[59 µM],-1.6%,20.5%,3.0%,·
CCc1ccc(C2C(C(=O)Nc3ccc(Cl)cc3)=C(C)Nc3ncnn32)cc1 (stereo not drawn),1.1%[59 µM],-12.5%,22.7%,-16.4%,·
O=C(Nc1cc(Br)c(O)c(Br)c1)c1cccc(NC(=O)c2ccco2)c1,39.8µM*,50.1µM*,8.9%,-28.7%,-9.6%
CCCCCC(=O)Nc1nc(C)c(-c2csc(Nc3cc(Cl)ccc3OC)n2)s1,?,?,?,?,-12.6%
CCOC(=O)/C(=N\Nc1ccc(Cl)cc1)c1csc(Nc2ccccc2)n1,?,-13.0%,-16.8%,?,·
c1ccc2[nH]c(CSc3nc4ccccc4s3)nc2c1,-32.0%,-17.1%,46.0%,-7.6%,-2.5%
